Compound activity (PubChem)
Only a selection was taken, and hits are over-represented in it overall.
Pf apPOL block: Pf-apPOL inhibitors, biochemical, fluorescence; Plasmodium falciparum apicoplast DNA polymerase (apPOL); Recombinant Pf-apPOL, molecular beacon fluorescence, 1.5 h; inhibition, % at 10 µM; actives 0.25% (n = 210,000)
mHTT-CaM PPI inh: mutant huntingtin-calmodulin interaction inhibitors – biochemical, AlphaScreen, primary screen; inhibition, % at 15 µM; P42858; actives 3.6% (n = 190,000); AlphaScreen His-mHTT/GST-CaM binding, luminescence; AID 1671202, 2021;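 also: 0% = both proteins with DMSO and 100% = one protein alone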
An asterisk follows results filed as active; i = inactive; / = not tested or not shown. Rule as the data show it: active = inhibition above about 50%; inactive = the rest.

SMILES | Pf apPOL block | mHTT-CaM PPI inh
O=C(NCc1ccc(F)cc1)c1ccc(CS(=O)(=O)Cc2ccc(Cl)cc2)o1 | -18 | -7
COc1ccc(/C=C/C(=O)Nc2ccc3nc(N4CCN(C)CC4)cc(C)c3c2)cc1OC | -2 | 51*
CCN1C2=C(C(=O)CCC2)C(c2ccccc2OCc2ccc([N+](=O)[O-])cc2)C2=C1CCCC2=O | -17 | -1
CC1=Nc2cc(C(=O)NCCN3CCOCC3)ccc2Sc2ccc(Cl)cc21 | -20 | 39
COc1ccccc1CNC(=O)c1ccc2[nH]c3c(c2c1)CN(C(C)=O)CC3 | -2 | 28
COCCn1cc2c3c(cccc31)CN(C(=O)c1ccccc1)CC2 | -2 | 40
Cc1ccc(-c2nc(C(=O)NC3CCCC3)cs2)n1C | 0 | 42
CC(NC(=O)CCc1nc(-c2cccs2)no1)c1ccc2c(c1)OCCO2 (stereo not drawn) | 0 | 1
O=C(NCCCn1cccn1)C1CCCN(c2nnc3c(Cl)cccn23)C1 (stereo not drawn) | -1 | -1
O=C(c1nn2c(c1Cl)NC(c1ccccc1)CC2C(F)(F)F)N1CCc2ccccc2C1 (stereo not drawn) | -3 | 72*
CC1(C)c2ccccc2N(CC(N)=O)C12C=Cc1cc([N+](=O)[O-])ccc1O2 (stereo not drawn) | 4 | 85*
COc1ccc(CNS(=O)(=O)c2ccc3[nH]c4c(c3c2)CCCCC4)cc1 | -5 | 97*
COc1ccc2cc(C(=O)NC(C)=O)c(=Nc3ccc(C(F)(F)F)cc3)oc2c1 | 66* | 3
CCC(=O)NCc1cnn(-c2ccc(C(=O)N(C)C)cc2)c1 | -4 | 2
C/C(=C\c1ccccc1)CN1CCCN(C)CC1 | 3 | -1
Cc1ccn2c(NC(=O)C3CCCC3)c(-c3ccccc3)nc2c1 | 2 | 36
O=C(CCCCCn1c(=O)[nH]c2ccccc2c1=O)NCc1ccc2c(c1)OCO2 | 0 | 5
Cc1ccc(-c2c(C(=O)NCCN3CCN(c4ccccc4)CC3)oc(=O)c3ccccc23)cc1 | -1 | 54*
C=Cc1ccc(CN2CCCN(c3ncccc3-c3nc(CC)no3)CC2)cc1 | -4 | -14
CCN1C(=O)Cc2cc(C(=O)N3CCCC3)ccc21 | -3 | -9
O=c1c2ccccc2c(-c2ccccc2)nn1-c1cc(N2CCCC2)ccc1[N+](=O)[O-] | 0 | 34
Cc1ccc(CNC(=O)c2ccc(N3C(=O)NC4CC3(C)Oc3ccccc34)cc2)cc1 (stereo not drawn) | -8 | 55*
O=[N+]([O-])c1ccc(O)c(C=Nc2nc3c(O)cccc3s2)c1 | -5 | 13
CN(C1CCCCC1)S(=O)(=O)c1ccc(C(=O)Nc2nc(-c3ccccn3)cs2)cc1 | -7 | 99*
CC1CCN(c2nnc(C(=O)NCc3ccccn3)c3ccccc23)CC1 | -6 | 36
SMILES | Pf apPOL block | mHTT-CaM PPI inh
O=C(c1ccccc1NS(=O)(=O)c1cccc2nsnc12)N1CCOCC1 | 1 | -1
COc1ccc(OC)c(Nc2nc(-c3cccc([N+](=O)[O-])c3)cs2)c1 | 3 | 4
ON=C1CCCc2nonc21 | -4 | /
CNCCCN1c2ccccc2CCc2ccccc21 | -8 | 6
Cc1ccc(N2CC(C(=O)NCc3ccccc3)CC2=O)cc1 (stereo not drawn) | -6 | -8
CCOc1ccc(C2Oc3c(cc(Br)cc3OC)C=C2[N+](=O)[O-])cc1OCC (stereo not drawn) | -3 | 62*
CCOC(=O)c1ccccc1NC(=O)N1CCC2(CC1)Nc1cc(F)ccc1-n1cccc12 | -3 | 50*
C=CCN(CC=C)C(=O)C[n+]1cccc(/C=N/O)c1 | 1 | i
c1cc2c(cc1C13CC4CC(CC(C4)C1)C3)c1c3n2CCNC3CCC1 (stereo not drawn) | / | 100*
C=CCc1cccc(C=Nc2ccc(Br)cc2)c1O | -3 | 1
Cc1cc(/C=C2\NC(=O)NC2=O)c(C)n1-c1cccc(I)c1 | 1 | 91*
Nc1ccc(S(=O)(=O)Nc2cccc3cccnc23)cc1 | -2 | 57*
CC(=O)N1CCN(C(=O)c2c(C(C)C)nn(-c3ccc(C)cc3)c2C(C)C)CC1 | -1 | 11
Cc1cc2c(c(=O)o1)C(c1ccncc1)C(C#N)=C(N)O2 (stereo not drawn) | -13 | -2
CC1(C)CC(=O)C2=C(C1)N=C1c3ccccc3C(=O)C1C2c1ccc2c(c1)OCO2 (stereo not drawn) | -3 | 49
N#CC1=C(S)N[C@H](c2cccnc2)[C@@](C#N)(C(N)=S)[C@H]1c1cccnc1 | / | 31
O=[N+]([O-])c1cc(C=Nc2ccc3nc(-c4ccccc4)[nH]c3c2)c(O)c([N+](=O)[O-])c1 | -4 | 19
